{"source": "PubChem BioAssay AID1159580", "about": "(chemical genetic matrix, 2015)", "assay": "chemical genetic growth profiling, strain panel (AID 1159580);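 also: tested at 20 µM; growth read once vehicle control cultures reached saturation at 30 °C; 1 = growth at the plate median or of vehicle wells; lower values mean less growth of the strain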", "conditions": "S. cerevisiae deletion strains, growth OD", "key": {"[1]": {"conditions": "locus YDL101C, strain DUN1, active compounds read low"}, "[2]": {"conditions": "locus YHR030C, strain SLT2, active compounds read low"}}, "note": "Out of some 5,500 compounds screened, about 2,000 (36%) were called active. Roughly 18% stayed inconclusive and do not appear here. The list shows a part of the results. Unmarked numbers belong to inactive results. Rule as the data show it: active = normalized growth mostly below about 0.91 (no sharp cut-off); inconclusive = no clear call, values can overlap the other calls; inactive = mostly above about 0.92."}
{"molecule": "Cc1nc(-c2nnc(Sc3ccc(C(F)(F)F)cc3[N+](=O)[O-])n2C)cs1", "values": [{"measurement": "normalized growth", "setting": "locus YAL013W, strain DEP1, active compounds read low", "result": 1.01}, {"measurement": "normalized growth", "setting": "locus YBR229C, strain ROT2, active compounds read low", "result": 1.01}, {"measurement": "normalized growth", "setting": "locus YCL061C, strain MRC1, active compounds read low", "result": 0.995}, {"measurement": "normalized growth", "setting": "[1]", "result": 1}, {"measurement": "normalized growth", "setting": "locus YDR150W, strain NUM1, active compounds read low", "result": 0.993}, {"measurement": "normalized growth", "setting": "locus YEL061C, strain CIN8, active compounds read low", "result": 0.998}, {"measurement": "normalized growth", "setting": "locus YGR078C, strain PAC10, active compounds read low", "result": 1.01}, {"measurement": "normalized growth", "setting": "[2]", "result": 0.965}, {"measurement": "normalized growth", "setting": "locus YHR087W, strain rtc3, active compounds read low", "result": 1.02}, {"measurement": "normalized growth", "setting": "locus YJR043C, strain POL32, active compounds read low", "result": 1.01}, {"measurement": "normalized growth", "setting": "locus YJR075W, strain HOC1, active compounds read low", "result": 0.987}, {"measurement": "normalized growth", "setting": "locus YLR039C, strain RIC1, active compounds read low", "result": 0.965}, {"measurement": "normalized growth", "setting": "locus YLR058C, strain SHM2 (second series), active compounds read low", "result": 1.01}, {"measurement": "normalized growth", "setting": "locus YLR085C, strain ARP6, active compounds read low", "result": 1.14}, {"measurement": "normalized growth", "setting": "locus YLR262C, strain YPT6, active compounds read low", "result": 0.844}, {"measurement": "normalized growth", "setting": "locus YML094W, strain GIM5, active compounds read low", "result": 1.01}, {"measurement": "normalized growth", "setting": "locus YMR219W, strain ESC1, active compounds read low", "result": 1}, {"measurement": "normalized growth", "setting": "locus YMR263W, strain SAP30, active compounds read low", "result": 1.02}, {"measurement": "normalized growth", "setting": "locus YNL153C, strain GIM3, active compounds read low", "result": 0.998}, {"measurement": "normalized growth", "setting": "locus YNL298W, strain CLA4 (second series), active compounds read low", "result": 1.01}, {"measurement": "normalized growth", "setting": "locus YNL322C, strain KRE1, active compounds read low", "result": 1}, {"measurement": "normalized growth", "setting": "locus YNR030W, strain Alg12, active compounds read low", "result": 1.01}, {"measurement": "normalized growth", "setting": "locus YPL055C, strain LGE1, active compounds read low", "result": 1.02}, {"measurement": "normalized growth", "setting": "locus YPL241C, strain CIN2, active compounds read low", "result": 1}, {"measurement": "normalized growth", "setting": "locus YPR135W, strain CTF4, active compounds read low", "result": 0.956}]}
{"molecule": "Cc1ccc(S(=O)(=O)n2c(Sc3ccc([N+](=O)[O-])cc3[N+](=O)[O-])nc3cc(C)ccc32)cc1", "values": [{"measurement": "normalized growth", "setting": "locus YAR019C, strain CDC15, active compounds read low", "result": 0.996}, {"measurement": "normalized growth", "setting": "locus YBL105C, strain PKC1, active compounds read low", "result": 0.972}, {"measurement": "normalized growth", "setting": "locus YBR135W, strain CKS1, active compounds read low", "result": 0.983}, {"measurement": "normalized growth", "setting": "locus YBR136W, strain MEC1, active compounds read low", "result": 0.986}, {"measurement": "normalized growth", "setting": "locus YBR160W, strain CDC28, active compounds read low", "result": 0.986}, {"measurement": "normalized growth", "setting": "locus YDL017W, strain CDC7, active compounds read low", "result": 0.986}, {"measurement": "normalized growth", "setting": "locus YDL028C, strain MPS1, active compounds read low", "result": 0.992}, {"measurement": "normalized growth", "setting": "[1]", "result": 0.989}, {"measurement": "normalized growth", "setting": "locus YDL108W, strain KIN28, active compounds read low", "result": 0.987}, {"measurement": "normalized growth", "setting": "locus YDL132W, strain cdc53, active compounds read low", "result": 0.989}, {"measurement": "normalized growth", "setting": "locus YDL214C, strain PRR2, active compounds read low", "result": 0.947}, {"measurement": "normalized growth", "setting": "locus YDR052C, strain DBF4, active compounds read low", "result": 0.987}, {"measurement": "normalized growth", "setting": "locus YDR054C, strain cdc34, active compounds read low", "result": 0.986}, {"measurement": "normalized growth", "setting": "locus YDR226W, strain ADK1, active compounds read low", "result": 0.987}, {"measurement": "normalized growth", "setting": "locus YDR477W, strain SNF1, active compounds read low", "result": 0.968}, {"measurement": "normalized growth", "setting": "locus YER123W, strain YCK3, active compounds read low", "result": 0.92}, {"measurement": "normalized growth", "setting": "locus YER133W, strain GLC7, active compounds read low", "result": 0.945}, {"measurement": "normalized growth", "setting": "locus YFL009W, strain cdc4, active compounds read low", "result": 0.989}, {"measurement": "normalized growth", "setting": "locus YFL029C, strain CAK1, active compounds read low", "result": 0.988}, {"measurement": "normalized growth", "setting": "locus YFR003C, strain YPI1, active compounds read low", "result": 0.986}, {"measurement": "normalized growth", "setting": "locus YFR019W, strain FAB1, active compounds read low", "result": 0.961}, {"measurement": "normalized growth", "setting": "locus YFR028C, strain CDC14, active compounds read low", "result": 0.99}, {"measurement": "normalized growth", "setting": "locus YGR040W, strain KSS1, active compounds read low", "result": 0.97}, {"measurement": "normalized growth", "setting": "locus YGR052W, strain FMP48, active compounds read low", "result": 0.966}, {"measurement": "normalized growth", "setting": "locus YGR092W, strain DBF2, active compounds read low", "result": 0.86}, {"measurement": "normalized growth", "setting": "[2]", "result": "0.839 (active)"}, {"measurement": "normalized growth", "setting": "locus YHR079C, strain IRE1, active compounds read low", "result": 0.884}, {"measurement": "normalized growth", "setting": "locus YHR082C, strain KSP1, active compounds read low", "result": 1.04}, {"measurement": "normalized growth", "setting": "locus YHR205W, strain SCH9, active compounds read low", "result": 0.868}, {"measurement": "normalized growth", "setting": "locus YIL147C, strain SLN1, active compounds read low", "result": 0.99}, {"measurement": "normalized growth", "setting": "locus YJL095W, strain BCK1, active compounds read low", "result": 0.879}, {"measurement": "normalized growth", "setting": "locus YJL128C, strain PBS2, active compounds read low", "result": 0.939}, {"measurement": "normalized growth", "setting": "locus YJL157C, strain FAR1, active compounds read low", "result": 0.936}, {"measurement": "normalized growth", "setting": "locus YJR016C, strain ILV3, active compounds read low", "result": 0.986}, {"measurement": "normalized growth", "setting": "locus YJR066W, strain TOR1 (second series), active compounds read low", "result": 0.898}, {"measurement": "normalized growth", "setting": "locus YJR066W, strain TOR1, active compounds read low", "result": 1}, {"measurement": "normalized growth", "setting": "locus YKL048C, strain ELM1, active compounds read low", "result": 0.947}, {"measurement": "normalized growth", "setting": "locus YKL067W, strain YNK1, active compounds read low", "result": 0.935}, {"measurement": "normalized growth", "setting": "locus YKL101W, strain HSL1, active compounds read low", "result": 0.917}, {"measurement": "normalized growth", "setting": "locus YKL193C, strain SDS22, active compounds read low", "result": 0.996}, {"measurement": "normalized growth", "setting": "locus YKL203C, strain TOR2, active compounds read low", "result": 1}, {"measurement": "normalized growth", "setting": "locus YLR113W, strain HOG1, active compounds read low", "result": "0.748 (active)"}, {"measurement": "normalized growth", "setting": "locus YLR133W, strain CKI1, active compounds read low", "result": 0.932}, {"measurement": "normalized growth", "setting": "locus YLR403W, strain SFP1, active compounds read low", "result": 0.917}, {"measurement": "normalized growth", "setting": "locus YML070W, strain DAK1, active compounds read low", "result": 0.926}, {"measurement": "normalized growth", "setting": "locus YMR001C, strain CDC5, active compounds read low", "result": 0.987}, {"measurement": "normalized growth", "setting": "locus YMR205C, strain PFK2 (second series), active compounds read low", "result": 0.947}, {"measurement": "normalized growth", "setting": "locus YMR277W, strain FCP1, active compounds read low", "result": 0.988}, {"measurement": "normalized growth", "setting": "locus YNL006W, strain LST8, active compounds read low", "result": 0.971}, {"measurement": "normalized growth", "setting": "locus YNL020C, strain ARK1, active compounds read low", "result": 0.898}, {"measurement": "normalized growth", "setting": "locus YNL161W, strain CBK1, active compounds read low", "result": 0.968}, {"measurement": "normalized growth", "setting": "locus YNL183C, strain NPR1, active compounds read low", "result": 0.958}, {"measurement": "normalized growth", "setting": "locus YNL207W, strain RIO2, active compounds read low", "result": 0.984}, {"measurement": "normalized growth", "setting": "locus YNL222W, strain SSU72, active compounds read low", "result": 0.975}, {"measurement": "normalized growth", "setting": "locus YNL307C, strain MCK1 (second series), active compounds read low", "result": 0.901}, {"measurement": "normalized growth", "setting": "locus YOL078W, strain AVO1, active compounds read low", "result": 0.987}, {"measurement": "normalized growth", "setting": "locus YOL136C, strain PFK27, active compounds read low", "result": 0.919}, {"measurement": "normalized growth", "setting": "locus YOR061W, strain CKA2, active compounds read low", "result": 0.873}, {"measurement": "normalized growth", "setting": "locus YOR119C, strain RIO1, active compounds read low", "result": 1.03}, {"measurement": "normalized growth", "setting": "locus YOR231W, strain MKK1, active compounds read low", "result": 0.887}, {"measurement": "normalized growth", "setting": "locus YOR329C, strain SCD5, active compounds read low", "result": 0.968}, {"measurement": "normalized growth", "setting": "locus YPL031C, strain PHO85, active compounds read low", "result": 0.951}, {"measurement": "normalized growth", "setting": "locus YPL153C, strain RAD53, active compounds read low", "result": 0.964}, {"measurement": "normalized growth", "setting": "locus YPL204W, strain HRR25, active compounds read low", "result": 0.931}, {"measurement": "normalized growth", "setting": "locus YPL209C, strain IPL1, active compounds read low", "result": 0.971}, {"measurement": "normalized growth", "setting": "locus YPL256C, strain CLN2, active compounds read low", "result": 0.862}, {"measurement": "normalized growth", "setting": "locus YPR025C, strain CCL1, active compounds read low", "result": 0.988}, {"measurement": "normalized growth", "setting": "locus YPR106W, strain ISR1, active compounds read low", "result": 0.989}, {"measurement": "normalized growth", "setting": "locus YPR111W, strain DBF20, active compounds read low", "result": 0.966}, {"measurement": "normalized growth", "setting": "strain NNK1, active compounds read low", "result": 0.982}, {"measurement": "normalized growth", "setting": "strain TSCII, active compounds read low", "result": 0.986}]}
